SARS PLP yeast: qHTS of Yeast-based Assay for SARS-CoV PLP; S. cerevisiae expressing SARS-CoV PLpro, growth rescue; Potency, µM (titrated, usually from 32.9 µM), for inactives: at the highest dose activity, positive = growth rescue, most hits filed as activators; 0.19% of 330,000 active; AID 485353, 2010; note: 0% is about no effect; nearly all actives have a fitted effect of over 55% in size
Pf growth 96h: Primary qHTS for delayed death inhibitors of the malarial parasite plastid, 96 hour incubation | P. falciparum luciferase reporter growth, 96 h | 6.9% of 320,000 active | Potency, µM (series often up to 28.7 µM), without a hit: at the highest dose activity change, negative = inhibition, actives largely listed as inhibitors; active = well fitted inhibition curve with a large enough effect; inconclusive = small, poorly fitted or top-dose-only effect, or another doubt; inactive = no such curve, though single readings can be large or run the other way; note: % is set by controls: 0 for no effect and ±100 for the full control effect
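Compounds incubated with erythrocytes infected by luciferase-expressing P. falciparum (2% hematocrit, 0.05% parasitemia final) for 96 hours, 37 C in 5% CO2. Growth inhibition scored as decreased luciferase luminescence.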
Pf growth 48h: Primary qHTS for delayed death inhibitors of the malarial parasite plastid, 48 hour incubation; P. falciparum luciferase growth in erythrocytes, 48 h; 5.9% of 310,000 active; AID 504832, 2011; Potency, µM (doses to about 28.7 µM), inactives show at the top dose activity change, negative = inhibition, most hits filed as inhibitors; active = well fitted inhibition curve with a large enough effect; inconclusive = small, poorly fitted or top-dose-only effect, or another doubt; inactive = no such curve, though single readings can be large or run the other way; note: % is set by controls: 0 for no effect and ±100 for the full control effect
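Erythrocytes infected with P. falciparum carrying an integrated firefly luciferase reporter (2% hematocrit, 0.1% parasitemia final) were exposed to compounds in RPMI 1640 with 0.5% Albumax at 37 C, 5% CO2. Growth inhibition was scored as reduced luminescence.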
NS1 function inh: qHTS Assay for Inhibitors of Influenza NS1 Protein Function; Potency, µM (titrated, usually from 46.1 µM), inactives show at the highest dose activity, positive = more growth; 0.4% of 270,000 active; note: actives are rising curves; nearly all actives have a fitted effect of over 50% in size
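OD600 was taken as the measure of yeast growth restored by compound in an NS1-expressing S. cerevisiae strain. Cells had been washed out of glucose medium and diluted 1:100 into galactose -URA medium, pH 6.0.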
* hit, by the source's call; ? = inconclusive; · = not tested or not shown; [ ] = remark or other dose. This is a sample that favours compounds with a hit; in the whole collection about 10% have one here. Unless noted, calls come from the whole dose curve. Potency is the fitted concentration of half-maximal effect.

SMILES | SARS PLP yeast | Pf growth 96h | Pf growth 48h | NS1 function inh
Nc1cccc(CP(=O)(c2ccccc2)c2ccccc2)c1 | 0.3% | -17.0% | ? | ·
Cc1cccc(-c2noc(Cc3ccc(Cl)cc3)n2)c1 | -7.3% | ? | 63.2% | -12.9%
COCCCNC(=O)C1CC(=O)OC1c1ccc(OC)c(OC)c1 (stereo not drawn) | 6.6% | 0.9% | · | -0.4%
CCN(CC1CCCN(CCc2cccc(F)c2)C1)C(=O)c1cc(C)oc1C (stereo not drawn) | 1.5% | 5.22µM* | ? | 12.8%
COc1nc(N(c2ccccc2)c2ccccc2)nc(-n2ccnc2)n1 | -31.1% | ? | 11.7µM* | -88.4%
CC1(C)[C@@H]2CC[C@]1(C)[C@@H](OC(=O)/C=C\c1ccccc1)C2 | · | · | · | -16.7%
CCc1ccc2nc(NC(=O)CSCc3c(C)noc3C)sc2c1 | 5.4% | 30.3% | 2.4% | -15.5%
CCOC(=O)c1sc(=NC(=O)c2ccco2)n(C)c1C | -0.2% | 147.8% | 205.2% | ·
CCOc1cc(C2NCc3ccccc3-n3cccc32)ccc1O (stereo not drawn) | 4.5% | -25.6% | 2.62µM* | 0.4%
Cc1ccc(C(=O)N2CCN(c3ccc(NC(=O)c4ccc(Br)o4)cc3)CC2)cc1 | -7.1% | · | 10.4µM* | 18.5%
CCN1CCCc2cc(CN(CCN3CCOCC3)C(=S)Nc3ccc(OC)c(Cl)c3)ccc21 | 2.3% | 18.5µM* | ? | ·
CCOC(=O)/C=C/C(=O)OCC(=O)N1CCN(C(=O)c2ccco2)CC1 | 0.6% | 1.2% | 39.6% | 2.2%
Cc1cc(C)n2c(Nc3ccc4c(c3)OCCO4)c(-c3ccco3)nc2n1 | 3.6% | 11.7µM* | · | 6.7%
COc1ccc(C)cc1NC(=O)CSc1nc2ccccc2nc1N1CCCCC1 | -4.8% | 20.3% | 4.15µM* | ?
CC(C)(CC(=O)N1CCN(c2ccc(Cl)cc2)CC1)CC1=NS(=O)(=O)c2ccccc2N1 | 7.4% | 102.4% | 9.28µM* | -41.8%
CCOC(=O)c1c(-c2ccsc2)csc1N | -1.3% | -3.8% | 2.94µM* | -12.4%
Cc1cc(C)n(C(C)CNS(=O)(=O)c2ccc(Cl)cc2)n1 (stereo not drawn) | 4.3% | 42.2% | 2.0% | 17.5%
O=C(NCc1ccccc1)C(c1c(F)cccc1Cl)N(C(=O)c1csnn1)C1CC1 (stereo not drawn) | -14.8% | 26.1% | ? | -5.6%
Cc1cccc(C(=O)N[C@H](C(=O)NCCc2ccc(Cl)cc2)C(C)C)c1 | 7.0% | 9.9% | 2.2% | 7.3%
CCCCn1c(C)cc(C)c(S(=O)(=O)c2ccccc2C)c1=O | -15.2% | 14.7µM* | · | 4.9%
NC(=O)c1ccc(NC(=O)C2CCCC2)cc1 | -3.0% | 0.0% | 31.1% | -8.0%
Oc1cc[c]([Hg][Cl])cc1 | · | 1.51µM* | 1.9µM* | ·
Cc1ccc(C)c(NC(=S)N2CCN(S(C)(=O)=O)CC2)c1 | -1.1% | 20.3% | 6.1% | 8.3%
O=C1[C@@H](Oc2ccccc2)[C@@H](c2cnc3ccccc3c2)N1c1ccccc1 | -34.4% | · | · | ·
Cn1c(SCC(=O)c2ccccc2)nnc1-c1cnccn1 | -7.2% | 8.28µM* | 105.7% | -15.4%
SMILES | SARS PLP yeast | Pf growth 96h | Pf growth 48h | NS1 function inh
O=C(CN1C(=O)S/C(=C\c2ccccc2F)C1=O)NC1C=CS(=O)(=O)C1 (stereo not drawn) | -1.1% | ? | ? | -4.0%
CN1C(=O)NC(c2ccc([N+](=O)[O-])cc2)C2=C1CC(C)(C)CC2=O (stereo not drawn) | 2.7% | ? | -10.9% | 3.7%
O=[N+]([O-])c1ccc(N2CCCCC2)c2ncccc12 | -0.4% | 66.9% | -4.3% | -0.3%
c1ccc(Nc2ccccc2)cc1 | -2.9% | 38.6% | 46.4% | ·
CN(Cc1ccc(F)cc1)Cc1nc(-c2ccccc2)no1 | -1.1% | 10.4µM* | -3.1% | -5.7%
Cc1nnc(N/N=C\c2ccc(-c3ccccc3[N+](=O)[O-])o2)n1N | -1.0% | ? | -8.4% | -41.0%
O=C(COC(=O)C1(c2ccccc2)CC1)N1CCN(c2ccc(F)cc2)CC1 | -2.2% | 10.4µM* | -8.6% | -6.5%
c1ccc(CNc2nc(CN3CCOCC3)nc3scc(-c4ccccc4)c23)cc1 | 27.1% | ? | ? | -15.5%
CCOc1ccccc1NC(=O)C1CCCN(S(=O)(=O)c2ccc(-n3cnnn3)cc2)C1 (stereo not drawn) | -1.8% | ? | ? | 3.8%
CCc1ccccc1NC(=S)N(Cc1ccc(C(=O)O)cc1)Cc1ccc(OC)c(OC)c1 | 3.4% | ? | ? | ·
CC1Cc2nc(SCC(=O)Nc3ccc4c(c3)OCO4)n(-c3ccc(F)cc3)c(=O)c2S1 (stereo not drawn) | -1.1% | 3.7µM* | 1.65µM* | -90.2%
COc1ccc(OC)c(CNc2ncc(-c3ccc(F)cc3)n2C)c1 | 2.6% | 14.7µM* | ? | 6.7%
Cc1cccc(C)c1NC(=O)C(c1cccs1)N(Cc1ccco1)C(=O)Cn1nnc2ccccc21 (stereo not drawn) | 4.0% | · | 6.57µM* | -25.9%
O=C(c1ccc(CS(=O)c2cccc(Cl)c2)o1)N1CCN(c2ccccn2)CC1 (stereo not drawn) | -3.9% | 7.38µM* | ? | 12.6%
O=C(O)C1CCCCN1S(=O)(=O)c1ccc(Cl)s1 (stereo not drawn) | 5.8% | 9.28µM* | · | 0.2%
CCN(CC)S(=O)(=O)c1ccc(NN)nc1 | -1.9% | ? | -8.5% | ·
COc1cc(NC(=O)CSc2nc3cc(C)ccc3cc2C)c(C(=O)O)cc1OC | 25.3% | 9.28µM* | 14.0% | 14.8%
O=C(NNC(=S)Nc1ccccc1)c1cc(-c2cccnc2)nc2ccccc12 | 2.1% | 1.17µM* | ? | -4.8%
O=C(NCCCn1ccnc1)c1nn2c(C(F)(F)F)cc(-c3ccc(Br)cc3)nc2c1Cl | -13.9% | 2.94µM* | 1.47µM* | ?
Cc1cc(=O)oc(C)c1C(=O)NCCC(C)C | 6.2% | 4.15µM* | 24.6% | ?
COC(=O)C1=C(c2ccccc2OCc2ccccc2)C[C@@H]2CC[C@H]1N2C(=O)NCc1ccccc1 | 1.5% | 4.15µM* | 10.4µM* | ·
Cc1cc(=O)nc2c3ccccc3n(C(C)C(=O)Nc3c(F)c(F)c(F)c(F)c3F)n12 (stereo not drawn) | 0.8% | 0.0% | 3.29µM* | ·
Cc1ccc(NC(=S)NC(=O)c2c(-c3ccccc3Cl)noc2C)cc1 | -12.4% | ? | 10.4µM* | 9.5%
N#CCC(=O)N/N=C/c1cn(Cc2ccccc2C#N)c2ccccc12 | 0.3% | -1.1% | -2.3% | 5.5%
Cc1onc(-c2ccccc2Cl)c1C(=O)NC(=S)Nc1ccccc1F | -2.5% | 46.0% | 4.15µM* | 4.9%
SMILES | SARS PLP yeast | Pf growth 96h | Pf growth 48h | NS1 function inh
COc1ccc(CNC(=O)CCSCc2cccc(F)c2)cc1 | 0.0% | ? | -1.3% | -6.5%
COc1cccc(NC(=O)C2CCC(CNC(=O)[C@@H]3Cc4ccccc4CN3)CC2)c1 (stereo partly drawn) | 0.4% | ? | ? | -4.4%
CC1CCCCC12NC(=O)N(CC(=O)OCc1cccc(F)c1)C2=O (stereo not drawn) | -1.2% | ? | 13.1µM* | ·
COc1cc(NC(=S)NC(=O)c2c(OC)cccc2OC)ccc1NC(=O)c1cccs1 | 6.0% | 9.0% | 5.22µM* | 6.7%
CC(C)[C@H](NC(=O)[C@@H]1CSC2c3ccccc3C(=O)N21)C(=O)N1CCCCC1 (stereo partly drawn) | -3.9% | ? | ? | 24.9%
O=C(Nc1ccc(N2CCN(C(=O)c3ccco3)CC2)cc1)c1ccc([N+](=O)[O-])cc1Cl | 6.1% | ? | 11.7µM* | -2.4%
COc1cc(SC)ccc1C(=O)N(CC(=O)Nc1ccccc1Br)Cc1ccco1 | -15.8% | ? | ? | ·

High-throughput results as filed in PubChem.
